From PubChem BioAssay
Active and inactive are the calls of the source. How the calls were made is not given here.

Target: Pantothenate synthetase (Mycobacterium tuberculosis (strain ATCC 25618 / H37Rv)) (UniProt P9WIL5)
Assay: Recombinant Mtb pantothenate synthetase (PanC) inhibitors, coupled enzyme, confirmatory (AID 375);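 further: 0% = full reaction with vehicle and 100% = no enzyme background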
Conditions: coupled enzyme assay; at 10 µM, active compounds read high

Pantothenate synthetase (Mycobacterium tuberculosis (strain ATCC 25618 / H37Rv)), sequence (P9WIL5 whole entry, looked up): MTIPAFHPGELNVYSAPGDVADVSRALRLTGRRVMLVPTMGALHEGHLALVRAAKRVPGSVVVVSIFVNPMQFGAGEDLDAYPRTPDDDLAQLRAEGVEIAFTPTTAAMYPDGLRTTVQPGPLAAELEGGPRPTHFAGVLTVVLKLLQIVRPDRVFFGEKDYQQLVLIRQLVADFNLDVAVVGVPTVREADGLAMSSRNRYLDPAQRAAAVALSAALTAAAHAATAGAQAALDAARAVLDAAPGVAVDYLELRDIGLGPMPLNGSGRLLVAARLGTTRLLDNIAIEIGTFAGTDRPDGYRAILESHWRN

Row | SMILES | inhibition
1 | Cc1ccc(S(=O)(=O)NCCOC(=O)Nc2sc(=S)n(C)c2C)cc1 | 0% (inactive)
2 | CCOc1ccc2nc(N3CCC(C(=O)N4CCN(C5CCCCC5)CC4)CC3)sc2c1 | 0% (inactive)
3 | Cc1ccc(-c2nnc3c4ccccc4c(C)nn23)cc1NC(=O)c1ccco1 | 0% (inactive)
4 | Cc1cc(Oc2ccccc2)nc(-c2ccccc2)n1 | 0% (inactive)
5 | O=C(O)CC(C(=O)Nc1cccc(C(F)(F)F)c1)C1CCCO1 (stereo not given) | 1% (inactive)
6 | Cc1[nH]c(=O)[nH]c(=O)c1S(=O)(=O)N1c2ccc(F)cc2CCC1C (stereo not given) | 0% (inactive)
7 | CN1CCCN=C1COC(=O)C(O)(c1ccccc1)C1CCCCC1 (stereo not given) | 0% (inactive)
8 | CCc1nc2c(cnn2-c2ccc(Cl)cc2)c(=O)n1-c1ccc2c(c1)OCCO2 | 2% (inactive)
9 | Cc1cc(NC(=O)CSc2nnc(COc3cccc(C)c3C)n2Cc2ccco2)no1 | 0% (inactive)
10 | CCN(CC)C(=O)C1CCCN(Cc2ccc(N(C)C)cc2)C1 (stereo not given) | 1% (inactive)
11 | CCOC(=O)c1cc(-c2ccc3c(c2)OCO3)nc2onc(C)c12 | 0% (inactive)
12 | CCc1ccc(N2CC34C=CC(O3)C(C(=O)OC)C4C2=O)cc1 (stereo not given) | 0% (inactive)
13 | Cc1ccc(S(=O)(=O)N2CCCN(S(=O)(=O)C3CCS(=O)(=O)C3)CC2)cc1 (stereo not given) | 2% (inactive)
14 | Cc1nn(-c2ccccc2)c2c1C(O)n1c(nc3ccccc31)S2 (stereo not given) | 2% (inactive)
15 | CN(C)c1ccc(-c2nn3c(-c4ccc(Cl)cc4Cl)nnc3s2)cc1 | 9% (inactive)
16 | Cc1cc(NC(=O)CSc2nc3c(c(=O)n2Cc2ccccc2)SC(C)C3)no1 (stereo not given) | 0% (inactive)
17 | CC(=O)NCc1ccc(C(=O)CSc2nnc(-c3ccncc3)n2Cc2ccccc2)o1 | 16% (inactive)
18 | O=S1(=O)Nc2c(ccc3cccnc23)-c2ccccc21 | 0% (inactive)
19 | COC(=O)c1ccc(CNC(=O)COc2ccccc2Br)o1 | 5% (inactive)
20 | CCN(c1cccc(C)c1)S(=O)(=O)c1ccc2[nH]c(=O)c(=O)[nH]c2c1 | 7% (inactive)

Row | SMILES | inhibition
21 | COc1ccc(S(=O)(=O)N(CCN2CCOCC2)Cc2cc(OC)ccc2OC)cc1 | 4% (inactive)
22 | O=C(CN1C(=O)CCSc2ccccc21)Nc1ccccc1 | 0% (inactive)
23 | Cn1c(=N)n(CC(=O)O)c2ccccc21 | 9% (inactive)
24 | COc1ccccc1N=Cc1nc(-c2ccccc2)oc1OC(C)=O | 0% (inactive)
25 | CC(=O)c1cccc(NC(=O)NCc2ccco2)c1 | 0% (inactive)
26 | CCCC(=O)Nc1cc(-c2nnc(OC)c3ccccc23)ccc1N1CCOCC1 | 0% (inactive)
27 | CCN(CC)CCNC(=O)c1ccc(CS(=O)(=O)c2ccc(Br)cc2)o1 | 0% (inactive)
28 | O=C(CCCn1c(=S)[nH]c2cc3c(cc2c1=O)OCO3)N1CCN(c2ccccc2F)CC1 | 0% (inactive)
29 | O=c1ccc2cc3c([nH]c4ccc(Br)cc43)oc-2c1O | 0% (inactive)
30 | CN1[C@@H]2CC(OC(=O)[C@H](CO)c3ccccc3)C[C@H]1[C@@H]1O[C@@H]12 (stereo not given in full) | 0% (inactive)
31 | COc1cc(NC(=O)Nc2cccc(Cl)c2)c(OC)cc1NC(=O)CN1CCCCC1 | 2% (inactive)
32 | COc1ccccc1N1CCN(CC(O)COc2cccc3ccccc23)CC1 (stereo not given) | 3% (inactive)
33 | CCn1c(CNc2ccc(C)cc2)nnc1SCC(=O)NCc1ccccc1 | 0% (inactive)
34 | CCC1(CC)C(=O)N(C)C(=O)NC1=NCc1ccccc1 | 0% (inactive)
35 | Cc1ccc(-c2cc(C(F)(F)F)n3ncc(C(=O)O)c3n2)cc1 | 5% (inactive)
36 | COc1ccccc1N1CCN(C(=O)CSc2nc(-c3ccccc3)cc(=O)[nH]2)CC1 | 1% (inactive)
37 | CN(Cc1ccccc1)C(=O)c1ccc2c(c1)OCO2 | 0% (inactive)
38 | Nc1nc2sc3c(c2c(=O)s1)CCCC3 | 0% (inactive)
39 | Cc1c(C(=O)O)oc2ccc(S(=O)(=O)NCc3ccccc3)cc12 | 0% (inactive)
40 | O=S(=O)(c1ccc(Oc2ccc(-c3nnco3)cc2)nc1)N1CCC(Cc2ccccc2)CC1 | 0% (inactive)
